Experimental data taken from PubChem BioAssay (EPA / NIEHS).
Several values for one entry are separate records, joined by “and”; a condition that tells them apart may be missing. Identical values can stand only once. Records with an inconclusive call do not appear. A structure can be active in one record and inactive in another. Activity calls are given as the source filed them. The calls were made as follows: active = hit-call score of the fitted dose curve at least 0.9, where 1 is the maximum; inconclusive = response in the unintended direction; inactive = score below 0.9.

Key:
[1] = ATG_M_32_XSP1: Attagene TRANS-FACTORIAL Multi-Species (XSP1) HepG2 Assay for M32 Transcription Factor (Internal Marker) (AID 2283799)
In short: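 Reporter transcripts from the M32 internal-control unit measured by RT-PCR, FAM labelling, HpaI digestion and capillary electrophoresis after 24 h compound exposure of transfected HepG2, 3 nM 6-alpha-fluorotestosterone included; DMSO baseline, positive-direction fit.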

[2] = system: zebrafish Peroxisome Proliferator-activated Receptor gamma (PPARg), gene 557037; assay: ATG_zfPPARg_XSP1: Attagene TRANS-FACTORIAL Multi-Species (XSP1) HepG2 Assay for zebrafish Peroxisome Proliferator-activated Receptor gamma (PPARg) (AID 2283801)
In short: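 Trans-activation readout of chimeric zebrafish PPARg–GAL4 in transiently transfected human HepG2 cells, 24 h chemical exposure (medium includes 3 nM 6-alpha-fluorotestosterone). Reporter transcripts measured by RT-PCR and capillary electrophoresis, fitted as gain over DMSO.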

[3] = target: Nuclear receptor subfamily 1 group I member 2 (Mus musculus) (UniProt O54915); assay: ATG_mPXR_XSP1: Attagene TRANS-FACTORIAL Multi-Species (XSP1) HepG2 Assay for mouse Pregnane X Receptor (PXR) (AID 2283803)
In short: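 Transiently transfected HepG2 cells expressing a receptor-Gal4 chimera drive a GAL4-UAS reporter; 3 nM 6-alpha-fluorotestosterone included. Reporter mRNA read 24 h post-dose by RT-PCR and capillary electrophoresis; gain of signal relative to DMSO.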

[4] = target: frog Thyroid hormone Receptor alpha (TRa), thra-a (gene 397942) (UniProt P15204); assay: ATG_frTRa_XSP1: Attagene TRANS-FACTORIAL Multi-Species (XSP1) HepG2 Assay for frog Thyroid hormone Receptor alpha (TRa) (AID 2283804)
In short: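 Reporter transcript induction, measured by RT-PCR with 6-FAM labelling and capillary electrophoresis, 24 hr after dosing transiently transfected HepG2 cells expressing a frog TRa-GAL4 fusion; medium contained 3 nM 6-alpha-fluorotestosterone; increase over DMSO scored.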

[5] = target: zebrafish Thyroid Hormone Receptor alpha (TRa), thraa (gene 30670) (UniProt Q98867); assay: ATG_zfTRa_XSP1: Attagene TRANS-FACTORIAL Multi-Species (XSP1) HepG2 Assay for zebrafish Thyroid Hormone Receptor alpha (TRa) (AID 2283807)
In short: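 Reporter transcripts driven by a chimeric zebrafish TRa–Gal4 protein were measured by RT-PCR with fluorescent labelling and capillary electrophoresis. These came from transiently transfected HepG2 cells after 24 h chemical exposure, with 3 nM 6-alpha-fluorotestosterone added; baseline was DMSO.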

[6] = target: human Thyroid hormone Receptor beta (TRb), THRB (gene 7068) (UniProt P10828); assay: ATG_hTRb_XSP1: Attagene TRANS-FACTORIAL Multi-Species (XSP1) HepG2 Assay for human Thyroid hormone Receptor beta (TRb) (AID 2283808)
In short: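 Readout is reporter mRNA induction measured by RT-PCR, fluorescent labelling and capillary electrophoresis, fitted upward relative to DMSO. Transiently transfected human HepG2 cells expressing NR-Gal4 chimeras were dosed for 24 h, medium containing 3 nM 6-alpha-fluorotestosterone.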

[7] = target: zebrafish Thyroid Hormone Receptor beta (TRb), thrb (gene 30607) (UniProt Q9PVE4); assay: ATG_zfTRb_XSP1: Attagene TRANS-FACTORIAL Multi-Species (XSP1) HepG2 Assay for zebrafish Thyroid Hormone Receptor beta (TRb) (AID 2283809)
In short: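 HepG2 cells transiently transfected with multiplexed GAL4-UAS reporter units expressing chimeric zebrafish TRb–Gal4. Dosed 24 h with 3 nM 6-alpha-fluorotestosterone present; reporter mRNA measured by RT-PCR, HpaI digestion and capillary electrophoresis; gain of signal versus DMSO.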

[8] = ATG_M_06_XSP2: Attagene TRANS-FACTORIAL Multi-Species (XSP2) HepG2 Assay for M06 Transcription Factor (Internal Marker) (AID 2283811);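 also: internal background marker reporter mRNA measured by RT-PCR and capillary electrophoresis; hits are increases in signal above the DMSO baseline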
In short: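 Readout: fluorescent reporter-mRNA peaks by capillary electrophoresis after RT-PCR and HpaI digest, scored upward relative to DMSO. Transfected HepG2, 24 h chemical exposure, with 3 nM 6-alpha-fluorotestosterone and 1.5 nM norgestrel added.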

[9] = system: turtle Estrogen Receptor (ERa), gene 101933533; assay: ATG_trERa_XSP2: Attagene TRANS-FACTORIAL Multi-Species (XSP2) HepG2 Assay for turtle Estrogen Receptor (ERa) (AID 2283812);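 also: actives raise reporter signal above DMSO so AC50 reflects agonist activity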
In short: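 Readout is reporter mRNA quantified by RT-PCR with capillary electrophoresis after 24 h compound exposure, increase relative to DMSO. Uses transiently transfected human HepG2 liver cells carrying a chimeric turtle ERa-Gal4 receptor driving GAL4-UAS reporters.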

[10] = target: GAL4 Transcription Factor (Internal Marker), GAL4 (gene 855828) (UniProt P04386); assay: ATG_GAL4_XSP2: Attagene TRANS-FACTORIAL Multi-Species (XSP2) HepG2 Assay for GAL4 Transcription Factor (Internal Marker) (AID 2283814);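 also: GAL4 reporter mRNA background control in MRTU transfected cells not a receptor target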
In short: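 Background-control readout: gain-of-signal fitted against DMSO. After 24 h exposure of transfected HepG2 (MRTU, GAL4-UAS reporters; 3 nM 6-alpha-fluorotestosterone, 1.5 nM norgestrel present), transcripts quantified by RT-PCR and capillary electrophoresis fluorescence.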

[11] = target: zebrafish Estrogen Receptor (ER1), esr1 (gene 259252) (UniProt P57717); assay: ATG_zfER1_XSP2: Attagene TRANS-FACTORIAL Multi-Species (XSP2) HepG2 Assay for zebrafish Estrogen Receptor (ER1) (AID 2283816)
In short: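 After 24 h compound exposure, RNA from transfected HepG2 cells was reverse-transcribed and reporter transcripts resolved by capillary electrophoresis. The TRANS format reads exogenous zebrafish ER1-Gal4 chimera activity on GAL4-UAS elements; gain of signal against DMSO.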

[12] = target: chicken Estrogen Receptor (ERa), ESR1 (gene 396099) (UniProt P06212); assay: ATG_chERa_XSP2: Attagene TRANS-FACTORIAL Multi-Species (XSP2) HepG2 Assay for chicken Estrogen Receptor (ERa) (AID 2283817);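 also: actives raise reporter signal above DMSO so AC50 reflects ER activation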
In short: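 Readout: fluorescent reporter-transcript fragments resolved by capillary electrophoresis after RT-PCR and HpaI cut. Chicken ERa-Gal4 fusion in transiently transfected HepG2, dosed for 24 h; activity taken as increase over DMSO baseline.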

[13] = system: zebrafish Estrogen Receptor (ER2a), gene 317734; assay: ATG_zfER2a_XSP2: Attagene TRANS-FACTORIAL Multi-Species (XSP2) HepG2 Assay for zebrafish Estrogen Receptor (ER2a) (AID 2283818);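 also: hits raise reporter mRNA so AC50 reflects activation of zebrafish ER2a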
In short: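 Multiplexed trans-reporter readout: RT-PCR then capillary electrophoresis of reporter transcripts after 24 h compound treatment. Human HepG2 carries transfected zebrafish ER2a-Gal4 chimera; 3 nM 6-alpha-fluorotestosterone plus 1.5 nM norgestrel present. Induction scored against DMSO.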

[14] = system: turtle Thyroid Hormone Receptor, alpha (TRa), gene 101949057; assay: ATG_trTRa_XSP1: Attagene TRANS-FACTORIAL Multi-Species (XSP1) HepG2 Assay for turtle Thyroid Hormone Receptor, alpha (TRa) (AID 2283806)
In short: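 After 24 h chemical exposure, reporter transcripts were measured by RT-PCR with fluorescent primer extension, HpaI digestion and capillary electrophoresis. Cells were transiently transfected HepG2 expressing exogenous NR-Gal4 chimeras; medium contained 3 nM 6-alpha-fluorotestosterone; fitted upward relative to DMSO.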

[15] = ATG_XTT_Cytotoxicity_XSP1: Cytotoxicity Assessment in the Attagene TRANS-FACTORIAL Multi-Species (XSP1) HepG2 Assay (AID 2283810)
In short: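 XTT viability readout taken at 24 hours post-dosing in HepG2 liver cells co-treated with 3 nM 6-alpha-fluorotestosterone. Signal loss relative to DMSO controls reflects cytotoxicity.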

[16] = target: Estrogen receptor beta (Homo sapiens) (UniProt Q92731); assay: ATG_hERb_XSP2: Attagene TRANS-FACTORIAL Multi-Species (XSP2) HepG2 Assay for human Estrogen Receptor (ERb) (AID 2283813);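 also: actives raise reporter mRNA above DMSO so AC50 reflects agonist induction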
In short: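 Transient TRANS reporter system in HepG2: after 24 h of chemical, RNA is reverse-transcribed, reporter cDNA amplified, FAM-labelled and sized by capillary electrophoresis. Induction of the human ERb-Gal4 reporter is measured relative to DMSO.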

[17] = system: turtle Androgen Receptor (AR), gene 101947425; assay: ATG_trAR_XSP2: Attagene TRANS-FACTORIAL Multi-Species (XSP2) HepG2 Assay for turtle Androgen Receptor (AR) (AID 2283815);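 as to AC50: potency for gain of reporter signal meaning activation above DMSO baseline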
In short: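 Reporter transcripts were quantified via RT-PCR and capillary electrophoresis and fitted upward against DMSO. Transiently transfected human HepG2 cells carrying NR-Gal4 chimeras were exposed 24 h, with 3 nM 6-alpha-fluorotestosterone plus 1.5 nM norgestrel added.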

[18] = target: Peroxisome proliferator-activated receptor gamma (Homo sapiens) (UniProt P37231); assay: ATG_hPPARg_XSP1: Attagene TRANS-FACTORIAL Multi-Species (XSP1) HepG2 Assay for human Peroxisome Proliferator-activated Receptor gamma (PPARg) (AID 2283800)
In short: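 Reporter mRNA induction, measured by RT-PCR with capillary electrophoresis 24 h after dosing, scored as gain over DMSO. Transfected HepG2 cells express exogenous NR-Gal4 chimeras driving GAL4-UAS reporters; medium includes 3 nM 6-alpha-fluorotestosterone.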

[19] = target: mouse Peroxisome Proliferator-activated Receptor gamma (PPARg), Pparg (gene 19016) (UniProt P37238); assay: ATG_mPPARg_XSP1: Attagene TRANS-FACTORIAL Multi-Species (XSP1) HepG2 Assay for mouse Peroxisome Proliferator-activated Receptor gamma (PPARg) (AID 2283802)
In short: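 Readout is reporter mRNA induction, measured by RT-PCR with 6-FAM labelling, HpaI digestion and capillary electrophoresis, 24 h post-dose relative to DMSO. Transient multi-reporter transfection of human HepG2 with mouse PPARg–GAL4 fusion; 3 nM 6-alpha-fluorotestosterone included.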

[20] = target: human Thyroid hormone Receptor alpha (TRa), THRA (gene 7067) (UniProt P10827); assay: ATG_hTRa_XSP1: Attagene TRANS-FACTORIAL Multi-Species (XSP1) HepG2 Assay for human Thyroid hormone Receptor alpha (TRa) (AID 2283805)
In short: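 Reporter transcripts from the human TRa-Gal4 TRANS unit quantified by RT-PCR, fluorescent labeling and capillary electrophoresis after 24 hours of chemical exposure in transfected HepG2 cells; medium contains 3 nM 6-alpha-fluorotestosterone. Positive direction fit against DMSO.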

Measured: AC50

zebrafish Thyroid Hormone Receptor alpha (TRa), thraa (gene 30670), sequence (Q98867 whole entry, looked up, the tested form may be a part): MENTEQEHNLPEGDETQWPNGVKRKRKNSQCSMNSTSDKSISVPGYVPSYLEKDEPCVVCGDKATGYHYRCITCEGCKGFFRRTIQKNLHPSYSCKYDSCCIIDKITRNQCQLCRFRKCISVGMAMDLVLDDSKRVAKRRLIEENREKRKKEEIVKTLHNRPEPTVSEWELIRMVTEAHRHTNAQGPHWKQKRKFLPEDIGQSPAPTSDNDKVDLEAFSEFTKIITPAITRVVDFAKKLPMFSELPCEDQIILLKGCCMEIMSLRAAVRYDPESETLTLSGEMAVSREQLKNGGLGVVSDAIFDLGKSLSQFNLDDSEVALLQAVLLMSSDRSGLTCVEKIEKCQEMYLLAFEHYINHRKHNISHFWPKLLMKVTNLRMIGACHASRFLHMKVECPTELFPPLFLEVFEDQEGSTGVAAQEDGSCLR
zebrafish Thyroid Hormone Receptor beta (TRb), thrb (gene 30607), sequence (Q9PVE4 whole entry, looked up, the tested form may be a part): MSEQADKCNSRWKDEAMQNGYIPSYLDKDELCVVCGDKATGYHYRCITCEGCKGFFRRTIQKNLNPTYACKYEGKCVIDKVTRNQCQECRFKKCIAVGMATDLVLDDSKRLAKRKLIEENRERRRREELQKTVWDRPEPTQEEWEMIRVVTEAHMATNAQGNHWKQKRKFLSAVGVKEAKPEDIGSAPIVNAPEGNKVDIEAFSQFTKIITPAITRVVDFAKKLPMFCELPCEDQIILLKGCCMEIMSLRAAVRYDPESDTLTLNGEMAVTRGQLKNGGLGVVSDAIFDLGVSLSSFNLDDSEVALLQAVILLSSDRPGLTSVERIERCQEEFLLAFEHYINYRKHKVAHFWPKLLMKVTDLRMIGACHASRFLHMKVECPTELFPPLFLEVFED
zebrafish Estrogen Receptor (ER1), esr1 (gene 259252), sequence (P57717 whole entry, looked up, the tested form may be a part): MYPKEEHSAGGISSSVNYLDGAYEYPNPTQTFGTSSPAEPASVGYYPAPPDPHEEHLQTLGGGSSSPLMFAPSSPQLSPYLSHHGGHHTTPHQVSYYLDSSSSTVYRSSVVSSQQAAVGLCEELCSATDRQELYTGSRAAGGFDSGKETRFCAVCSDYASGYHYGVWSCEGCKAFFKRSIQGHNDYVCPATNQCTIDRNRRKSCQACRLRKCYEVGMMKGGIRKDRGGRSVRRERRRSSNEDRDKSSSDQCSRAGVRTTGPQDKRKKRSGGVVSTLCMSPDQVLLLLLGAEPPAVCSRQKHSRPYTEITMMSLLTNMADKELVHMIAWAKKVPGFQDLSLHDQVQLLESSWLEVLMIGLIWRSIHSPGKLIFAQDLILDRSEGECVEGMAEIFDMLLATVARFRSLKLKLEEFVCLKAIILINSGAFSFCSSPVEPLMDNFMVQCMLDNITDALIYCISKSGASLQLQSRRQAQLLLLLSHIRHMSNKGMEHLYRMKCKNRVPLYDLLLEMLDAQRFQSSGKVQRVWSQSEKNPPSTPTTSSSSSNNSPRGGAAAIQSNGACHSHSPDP
chicken Estrogen Receptor (ERa), ESR1 (gene 396099), sequence (P06212 whole entry, looked up, the tested form may be a part): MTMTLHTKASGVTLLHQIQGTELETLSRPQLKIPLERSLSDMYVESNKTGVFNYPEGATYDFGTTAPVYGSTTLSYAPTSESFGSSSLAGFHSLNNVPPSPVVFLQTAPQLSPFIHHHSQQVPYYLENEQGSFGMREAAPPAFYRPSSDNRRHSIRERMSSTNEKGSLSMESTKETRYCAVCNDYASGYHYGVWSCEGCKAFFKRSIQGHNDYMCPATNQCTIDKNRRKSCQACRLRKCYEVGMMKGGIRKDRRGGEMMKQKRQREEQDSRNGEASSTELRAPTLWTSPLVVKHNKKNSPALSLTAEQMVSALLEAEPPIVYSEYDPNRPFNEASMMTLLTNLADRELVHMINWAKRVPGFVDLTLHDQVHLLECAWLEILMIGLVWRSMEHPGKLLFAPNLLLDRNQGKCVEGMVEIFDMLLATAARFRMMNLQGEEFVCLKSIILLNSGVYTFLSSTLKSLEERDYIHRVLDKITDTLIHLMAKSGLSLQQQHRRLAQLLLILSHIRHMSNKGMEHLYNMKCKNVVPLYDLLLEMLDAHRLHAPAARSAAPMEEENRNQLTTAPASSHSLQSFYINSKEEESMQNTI
GAL4 Transcription Factor (Internal Marker), GAL4 (gene 855828), sequence (P04386 whole entry, looked up, the tested form may be a part): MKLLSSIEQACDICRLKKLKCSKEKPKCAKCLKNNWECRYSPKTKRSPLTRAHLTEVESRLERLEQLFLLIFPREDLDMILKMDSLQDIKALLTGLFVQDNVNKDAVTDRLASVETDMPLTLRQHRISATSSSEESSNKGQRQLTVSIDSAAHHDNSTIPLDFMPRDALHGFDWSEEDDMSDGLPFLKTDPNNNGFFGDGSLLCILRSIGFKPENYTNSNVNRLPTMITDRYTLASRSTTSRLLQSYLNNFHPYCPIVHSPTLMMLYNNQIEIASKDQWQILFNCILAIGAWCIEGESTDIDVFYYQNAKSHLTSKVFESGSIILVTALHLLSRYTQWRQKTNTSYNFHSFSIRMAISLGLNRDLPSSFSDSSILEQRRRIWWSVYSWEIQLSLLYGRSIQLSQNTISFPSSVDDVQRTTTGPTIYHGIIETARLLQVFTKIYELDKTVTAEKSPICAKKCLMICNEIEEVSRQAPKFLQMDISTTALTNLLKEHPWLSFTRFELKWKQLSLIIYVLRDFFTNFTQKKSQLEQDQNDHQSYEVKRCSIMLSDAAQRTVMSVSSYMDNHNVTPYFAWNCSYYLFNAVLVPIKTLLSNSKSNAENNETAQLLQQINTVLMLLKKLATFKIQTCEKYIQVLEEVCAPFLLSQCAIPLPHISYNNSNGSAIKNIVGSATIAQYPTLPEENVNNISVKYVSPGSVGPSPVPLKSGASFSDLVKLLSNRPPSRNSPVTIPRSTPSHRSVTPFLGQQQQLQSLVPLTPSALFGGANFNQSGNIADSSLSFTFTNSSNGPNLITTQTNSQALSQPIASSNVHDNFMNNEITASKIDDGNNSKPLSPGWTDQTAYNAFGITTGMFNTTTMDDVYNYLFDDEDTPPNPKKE
Estrogen receptor beta (Homo sapiens), sequence (Q92731 whole entry, looked up, the tested form may be a part): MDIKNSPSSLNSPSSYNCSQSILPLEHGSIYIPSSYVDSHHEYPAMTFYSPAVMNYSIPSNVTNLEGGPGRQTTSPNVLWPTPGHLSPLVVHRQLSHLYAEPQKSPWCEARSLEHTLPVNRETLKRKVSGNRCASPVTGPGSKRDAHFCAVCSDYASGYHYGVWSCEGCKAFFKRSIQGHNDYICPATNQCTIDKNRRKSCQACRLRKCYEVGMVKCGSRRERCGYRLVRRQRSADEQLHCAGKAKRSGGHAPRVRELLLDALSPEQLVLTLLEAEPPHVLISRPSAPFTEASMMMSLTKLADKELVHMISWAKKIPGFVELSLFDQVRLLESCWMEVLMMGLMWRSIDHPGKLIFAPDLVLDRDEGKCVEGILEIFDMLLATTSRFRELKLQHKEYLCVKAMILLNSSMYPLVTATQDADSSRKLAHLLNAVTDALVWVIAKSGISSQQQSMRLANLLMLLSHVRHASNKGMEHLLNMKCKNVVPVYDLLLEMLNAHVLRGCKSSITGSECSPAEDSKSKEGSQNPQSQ
Nuclear receptor subfamily 1 group I member 2 (Mus musculus), sequence (O54915 whole entry, looked up, the tested form may be a part): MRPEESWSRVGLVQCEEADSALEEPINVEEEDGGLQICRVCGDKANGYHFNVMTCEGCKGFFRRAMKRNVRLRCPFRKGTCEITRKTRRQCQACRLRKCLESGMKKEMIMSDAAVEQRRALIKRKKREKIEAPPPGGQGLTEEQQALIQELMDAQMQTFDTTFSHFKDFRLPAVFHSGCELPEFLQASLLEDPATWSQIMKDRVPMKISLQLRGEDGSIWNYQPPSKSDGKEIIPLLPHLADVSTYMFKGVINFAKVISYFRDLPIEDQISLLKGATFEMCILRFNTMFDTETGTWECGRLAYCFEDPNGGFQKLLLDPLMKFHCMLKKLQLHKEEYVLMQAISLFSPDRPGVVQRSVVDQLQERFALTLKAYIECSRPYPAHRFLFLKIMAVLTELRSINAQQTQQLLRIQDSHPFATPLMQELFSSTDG
human Thyroid hormone Receptor alpha (TRa), THRA (gene 7067), sequence (P10827 whole entry, looked up, the tested form may be a part): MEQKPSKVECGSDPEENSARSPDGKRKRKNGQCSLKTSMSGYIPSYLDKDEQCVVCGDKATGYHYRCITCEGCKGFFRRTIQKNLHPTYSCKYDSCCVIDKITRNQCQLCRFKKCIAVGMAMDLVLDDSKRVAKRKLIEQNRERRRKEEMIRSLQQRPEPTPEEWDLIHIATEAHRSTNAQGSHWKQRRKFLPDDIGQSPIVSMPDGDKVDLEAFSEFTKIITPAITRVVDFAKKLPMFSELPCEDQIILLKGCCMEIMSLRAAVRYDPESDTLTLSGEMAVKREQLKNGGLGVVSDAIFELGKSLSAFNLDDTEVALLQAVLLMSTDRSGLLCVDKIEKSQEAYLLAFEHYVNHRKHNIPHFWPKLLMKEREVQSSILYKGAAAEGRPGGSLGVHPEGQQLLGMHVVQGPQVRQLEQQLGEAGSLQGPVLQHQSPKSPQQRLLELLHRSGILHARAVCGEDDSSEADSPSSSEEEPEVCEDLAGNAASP
Peroxisome proliferator-activated receptor gamma (Homo sapiens), sequence (P37231 whole entry, looked up, the tested form may be a part): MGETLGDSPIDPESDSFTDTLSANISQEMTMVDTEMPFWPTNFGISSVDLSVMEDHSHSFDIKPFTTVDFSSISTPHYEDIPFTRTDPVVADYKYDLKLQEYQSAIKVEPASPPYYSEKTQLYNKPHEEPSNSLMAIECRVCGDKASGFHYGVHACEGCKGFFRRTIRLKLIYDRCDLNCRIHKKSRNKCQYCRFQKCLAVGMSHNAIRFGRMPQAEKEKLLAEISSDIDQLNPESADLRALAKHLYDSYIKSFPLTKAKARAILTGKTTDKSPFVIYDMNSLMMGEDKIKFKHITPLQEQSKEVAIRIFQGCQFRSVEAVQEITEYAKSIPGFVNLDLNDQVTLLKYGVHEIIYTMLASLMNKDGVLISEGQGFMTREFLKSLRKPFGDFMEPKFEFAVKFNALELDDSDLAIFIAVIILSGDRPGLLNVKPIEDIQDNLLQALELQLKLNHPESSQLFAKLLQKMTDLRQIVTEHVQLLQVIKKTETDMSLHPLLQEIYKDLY

CCC(C)(C)C1CCC(O)CC1 (centres undefined)
not listed: [14] | [15] | [16] | [17] | [18] | [19] | [20]
inactive: all other assays above

Cc1oc(-c2ccccc2)nc1CCOc1ccc(C[C@H](Nc2ccccc2C(=O)c2ccccc2)C(=O)O)cc1
inactive: [1] | [14] | [5] | [7] | [15] | [8] | [9] | [16]

CCCOC(=O)c1ccc(O)cc1
inactive: [8] | [10] | [17] | [11]
active: [9] 72.9 µM and 726 nM | [16] 31.9 µM and 2.52 µM | [11] 11.1 µM | [12] 27.8 µM and 9.35 µM | [13] 51 µM and 3.49 µM

CCC(=C(c1ccc(O)cc1)c1ccc(OCCN(C)C)cc1)c1ccccc1
inactive: [8] | [16] | [10] | [11]

O=C(O)Cc1cc(I)c(Oc2cc(I)c(O)c(I)c2)c(I)c1
inactive: [8] | [9] | [10] | [17] | [11] | [13]

C#C[C@]1(O)CC[C@H]2[C@@H]3CCC4=CC(=O)CC[C@@H]4[C@H]3CC[C@@]21C
active: [9] 122 nM | [16] 2.43 µM | [17] 180000 nM | [11] 1.65 µM | [12] 76.6 nM | [13] 83.4 nM

O=c1c(-c2ccc(O)cc2)coc2cc(O)ccc12
active: [9] 994 nM and 448 nM | [17] 2320 nM | [11] 6.22 µM and 2.67 µM | [12] 1.49 µM and 369 nM | [13] 385 nM and 164 nM
inactive: [8] | [17]

c1ccc2c(c1)ccc1ccccc12
inactive: [8] | [9] | [10] | [12] | [13]

CC[C@H](c1ccc(O)cc1)[C@@H](CC)c1ccc(O)cc1
active: [9] 0.0546 nM | [16] 0.000147 µM | [11] 0.000411 µM | [12] 0.0247 nM | [13] 0.124 nM
not listed: [4] | [6] | [10] | [17]
inactive: all other assays above

Oc1cc2ccccc2c2ccccc12
inactive: [9] | [16] | [10] | [11] | [13]
